# High-throughput results as filed in PubChem.
# Shn3 3UTR inh – Schnurri-3 reporter inhibition in Clone20 osteoblasts; actives 0.52% (n = 360,000); inhibition, % at 12.5 µM; Clone20 osteoblast Shn3 3'UTR firefly luciferase, 24 h; AID 588674;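 active means mean inhibition of at least 75% with every replicate also reaching 75%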;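 further: 0% = median of neutral control wells and 100% = pilot-screen positive control compound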
# HIF-2a block – blocks HIF-2a reporter activity; inhibition, % at 18.8 µM; 786-0 RCC cells HIF-2a reporter, luciferase luminescence, overnight; actives 0.72% (n = 360,000);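 active means inhibition of the luminescence signal of 40% or more relative to plate controls, in a single-dose primary screen at 18.75 µM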
# MITF TRPM1 inh – inhibitors of MITF-driven TRPM1 promoter in melanoma cells; SK-MEL-5 TRPM1 promoter luciferase, 24 h; inhibition, % at 12.5 µM; actives 0.83% (n = 330,000);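 active means mean inhibition across replicates of 60% or more, whatever share of single replicates reaches that level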
# LMP1 NFkB inh – inhibitors of Epstein-Barr LMP1-induced NF-kappaB reporter | actives 0.69% (n = 350,000) | LMP1-induced NF-kappaB luciferase reporter cells, luminescence | AID 504558 | inhibition, % at 12.5 µM; in the data active means inhibition above about 41%;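 further: 0% = neutral control wells and 100% = reference inhibitor control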
# PAX8 reporter – lowers PAX8-driven luciferase in RMG-I cells | RMG-I TPO-luciferase reporter, SteadyGlo, 24 h | actives 1.2% (n = 360,000) | inhibition, % at 12.6 µM | AID 652154;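 active means mean replicate inhibition at least 60% with every replicate also reaching 60%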;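 further: luciferase light reporting Pax8 driven TPO promoter activity; plate controls were median of neutral control wells for no effect and mitoxantrone controls for full effect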
# Peg3 promoter – Peg3 promoter activity inhibition | HeLa PEG-Prom luciferase reporter, luminescence, overnight | inhibition, % at 20 µM | actives 1.7% (n = 360,000) | AID 588405;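 active means inhibition of at least 50% at 20 µM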
# The depositor's hits bear a star; . = not tested or not shown; ! = a repeat was not active. Rows were chosen to be rich in hits. Some 2.8% of all compounds tested hit in one or more screens of this group.
SMILES,Shn3 3UTR inh,HIF-2a block,MITF TRPM1 inh,LMP1 NFkB inh,PAX8 reporter,Peg3 promoter
COc1ccccc1C#Cc1ccc([C@H]2[C@@H](CO)N3CCCCN(C(=O)C4CCC4)C[C@@H]23)cc1,.,.,.,.,0.4,.
CCCOc1ccc(NC(=O)CC2C(=O)N(CC)C(=S)N2CCNC(C)=O)cc1 (centres undefined),-15.5,22.3,-4.6,3.6,17.7,6.4
COCCCNC(=O)c1ccccc1Oc1ccccc1,42.9,12.8,3.2,2.1,.,2.7
O=C1O[C@H](c2ccccc2)[C@H](c2ccccc2)N2[C@H]1[C@@H](C(=O)N1CCCCCCC1)[C@]1(C(=O)Nc3ccc(C#CC4(O)CCCCCC4)cc31)[C@H]2c1ccc(OCCO)cc1,.,.,.,.,-0.7,.
COc1ccc(CN(C)C[C@@H]2Oc3ccc(NS(=O)(=O)c4cn(C)cn4)cc3CC(=O)N([C@H](C)CO)C[C@H]2C)cc1,.,.,.,.,0.9,.
O=C(NCC[C@@H]1CC[C@@H](NS(=O)(=O)Cc2ccccc2)[C@@H](CO)O1)C1CCCCC1,.,.,.,.,-6.4,.
CN(Cc1ccccc1)c1nc(N)c([N+](=O)[O-])c(NCc2ccccc2)n1,10.5,5.2,-2.6,71.8*,.,38.3
C[C@@H]1CCCCO[C@@H](CN(C)C(=O)NC2CCCCC2)[C@@H](C)CN([C@@H](C)CO)C(=O)c2cc(NS(=O)(=O)c3cn(C)cn3)ccc2O1,.,.,.,.,-17.0,.
O=C(CSc1nnc(-c2cccc(S(=O)(=O)N3CCOCC3)c2)n1C1CCCCCC1)NCc1ccccc1,11.6,-0.2,13.2,46.9*,.,26.9
CO[C@H]1CN(C)C(=O)c2ccc(NS(C)(=O)=O)cc2OC[C@H](C)N(C(=O)CN(C)C)C[C@@H]1C,.,.,.,.,4.2,.
CN(C1=C(N2CCOCC2)C(=O)c2ccccc2C1=O)c1ccccc1,6.1,26.5,52.2,7.6,-2.3,20.3
CCCCCC[n+]1ccccc1/C=C/c1ccc(N(C)C)cc1,75.6,-80.0,.,.,98.1*,31.4
CC(C)C#Cc1ccc([C@H]2[C@@H](C#N)N(C(=O)C3CCC3)[C@H]2CO)cc1,.,.,.,.,2.2,.
C[C@@H]1CN([C@@H](C)CO)C(=O)c2cc(NC(=O)CCC(F)(F)F)ccc2O[C@@H](C)CCCCO[C@@H]1CN(C)Cc1ccncc1,.,.,.,.,-0.6,.
COc1ccc(NC(=S)N(CCCN2CCCC2)Cc2cccn2Cc2ccc(Cl)cc2)cc1Cl,1.4,-13.0,7.5,20.5,8.2,102.6*
C[C@@H]1CCCCO[C@H](CN(C)Cc2ccc(Cl)c(Cl)c2)[C@H](C)CN([C@@H](C)CO)C(=O)c2cc(NC(=O)Nc3ccc(C(F)(F)F)cc3)ccc2O1,.,.,.,.,90.1*,.
Cc1ccc(S(=O)(=O)N(C)C[C@H]2Oc3ccc(NC(=O)Nc4ccc(C(F)(F)F)cc4)cc3CC(=O)N([C@H](C)CO)C[C@@H]2C)cc1,.,.,.,.,81.6*,.
C[C@@H]1CCCCO[C@H](CN(C)C(=O)Nc2ccc(C(F)(F)F)cc2)[C@@H](C)CN([C@H](C)CO)C(=O)c2cc(NS(=O)(=O)c3ccc(Cl)cc3)ccc2O1,.,.,.,.,47.7,.
CC[n+]1ccc(/C=C/c2c[nH]c3ccccc23)cc1,43.9,16.2,25.1,11.2,75.5*,20.9
Nc1ccc(Cn2ccc3c4c(N)nc(N)nc4ccc32)cc1,74.7,35.9,84.9*,22.0,69.6*,102.4*
C[C@@H]1CCCCO[C@@H](CN(C)Cc2ccccc2)[C@H](C)CN([C@H](C)CO)C(=O)c2cc(NC(=O)Nc3ccc(C(F)(F)F)cc3)ccc2O1,.,.,.,.,112.1*,.
COc1cccc(NC(=O)c2ccccc2)c1,1.7,-233.0,-99.0,-5.5,-146.2,-275.9
CN1CCN(C2Cc3ccccc3Sc3cc(C(F)(F)F)ccc32)CC1 (centres undefined),.,.,.,.,20.8,.
O=C(Nc1nc(-c2ccccn2)cs1)c1ccc(Br)s1,93.2*,-210.2,21.6,86.7*,.,-67.7
O=C(CSc1c2c(nc3ccc(Cl)cc13)CCCC2)N1CCN(C(=O)c2ccco2)CC1,92.8*,3.2,58.7,3.5,31.8,25.5
SMILES,Shn3 3UTR inh,HIF-2a block,MITF TRPM1 inh,LMP1 NFkB inh,PAX8 reporter,Peg3 promoter
O=C(C[C@@H]1CC[C@H](NS(=O)(=O)c2ccccc2)[C@H](CO)O1)N1CCC(Cc2ccccc2)CC1,.,.,.,.,-21.0,.
C=CC[n+]1c(/C=C2\C=Cc3cc(C)ccc3N2CC)ccc2ccccc21,93.5*,-20.1,78.2*,45.4*,87.8*,35.4
C[C@H](CO)N1C[C@H](C)[C@@H](CN(C)S(=O)(=O)c2cccs2)Oc2c(NC(=O)Nc3ccc(F)cc3)cccc2C1=O,.,.,.,.,7.6,.
COc1cc(/C=N/NS(=O)(=O)c2ccc(C)cc2)ccc1OCc1cccc(C(=O)O)c1,68.5,31.8,77.7*,73.2*,91.3*,-2.1
Cc1noc(C)c1S(=O)(=O)N(C)C[C@H]1Oc2ccc(NC(=O)C3CC3)cc2CC(=O)N([C@@H](C)CO)C[C@H]1C,.,.,.,.,-2.1,.
Cc1noc(/C=C/c2ccco2)c1S(=O)(=O)N1CCC(C(=O)NC(C)c2ccccc2)CC1 (centres undefined),10.5,7.2,.,0.9,93.6*,10.9
COc1ccc(-n2cc(-c3ccccc3)c3c(N4CC(C)OC(C)C4)ncnc32)cc1 (centres undefined),20.6,28.1,0.6,9.3,27.5,63.8*
COC(=O)[C@@]1(Cc2ccc(F)cc2)[C@H]2c3cc(C(=O)N4CCCC4)n(CCCNc4ncc(C(F)(F)F)cc4Cl)c3C[C@H]2CN1C(=O)c1ccccc1,-102.8,-18.6,7.8,45.4*,.,20.3
C[C@@H]1CN([C@H](C)CO)C(=O)c2cc(NC(=O)Cc3ccccc3)ccc2O[C@@H](C)CCCCO[C@@H]1CN(C)Cc1ccc(C(F)(F)F)cc1,.,.,.,.,87.2*,.
CCCNC(=O)N1C[C@H](O)COC[C@H]2O[C@H](CC(=O)N3CCN(C)CC3)CC[C@@H]21,.,.,.,.,-13.2,.
O=C(Nc1cccnc1)c1ccc(CN2CCc3ccccc3C2)cc1,16.2,-10.8,10.0,12.9,6.5,-7.8
COc1ccc2c3c([nH]c2c1)[C@@H](CO)N(C(=O)c1ccccn1)CC31CCN(C(=O)C2CCCC2)CC1,.,.,.,.,-13.6,.
CC(C)NC(=O)Nc1ccc2c(c1)C(=O)N([C@H](C)CO)C[C@H](C)[C@H](CN(C)Cc1ccc3c(c1)OCO3)OCCCC[C@H](C)O2,.,.,.,.,10.2,.
COc1ccc(C(=O)Nn2c(SCC(=O)NCc3ccco3)nc3ccccc3c2=O)cc1,12.5,33.0,3.2,49.5*,.,39.9
CCN1C(=O)/C(=C\N(C)C)c2ccccc21,3.6,4.9,9.9,-13.1,-6.5,6.9
O=C(C[C@H]1C[C@H]2c3cc(NS(=O)(=O)c4ccc(F)cc4)ccc3O[C@H]2[C@H](CO)O1)NC1CCCC1,.,.,.,.,24.7,.
